# Experimental data reported in PubChem BioAssay (EPA / NIEHS).
# Activity calls are given as the source filed them. The calls were made as follows: active = hit-call score of the fitted dose curve at least 0.9, where 1 is the maximum; inactive = score below 0.9.
# Test: ATG_GRE_CIS: Attagene CIS-FACTORIAL HepG2 Assay for human Glucocorticoid Response Elements (GRE) (AID 2282947)
# Settings: HepG2 GRE cis-reporter, Attagene multiplex mRNA; actives raise or lower the signal
# Procedure: ATG_CIS is a cell-based, multiplexed-readout assay that uses HepG2, a human liver cell line, with measurements taken at 24 hours after chemical dosing in a 24-well plate.ATG_GRE_CIS is one of 52 assay component(s) measured or calculated from the ATG_CIS assay. It is designed to make measurements of mRNA induction, a form of inducible reporter, as detected with fluorescence intensity signals by Reverse transcription polymerase chain reaction (RT-PCR) and Capillary electrophoresis technology.Data from the assay component ATG_GRE_CIS was analyzed into 1 assay endpoint. This assay endpoint, ATG_GRE_CIS, was analyzed with bidirectional fitting relative to DMSO as the negative control and baseline of activity. Using a type of inducible reporter, measures of mRNA for gain or loss-of-signal activity can be used to understand the reporter gene at the transcription factor-level as they relate to the gene NR3C1. Furthermore, this assay endpoint can be referred to as a primary readout, because this assay has produced multiple assay endpoints where this one serves a reporter gene function. To generalize the intended target to other relatable targets, this assay endpoint is annotated to the nuclear receptor intended target family, where the subfamily is steroidal.
# Human liver HepG2 cells are transiently transfected with multiple reporter transcription units (MRTUs) in 6-well plates using FuGene 6 reagent (Roche; 3 ml FuGene/1 mg DNA). The MRTU constructs are regulated by a cis-regulating element (promoter). […] A major difference between the CIS and TRANS system is that in CIS activities of endogenous TFs are measured, whereas the TRANS assay evaluates changes in activities of exogenous, chimeric NR-Gal4 proteins. […] At the end of 24 hour incubation, total RNA was isolated using TriZol reagent (Invitrogen). The isolated RNA is then reverse-transcribed using oligo(dT) primer and Mo-MLV reverse transcriptase (Invitrogen) with DNAse I (Ambion) treatment for 30 min. The one-tenth of the produced cDNA was amplified by PCR using Taq DNA polymerase (Invitrogen) and two reporter sequence-specific primers. The PCR products were fluorescently labeled by primer extension with 6-arboxyfluorescein (6-FAM) 5'-labeled reporter sequence-specific primer (2 min at 95 C, 20 s at 68 C and 10 min at 72 C) and these products were digested with 5U of HpaI (New England Biolabs) for 2h at 37 C. The fragments were purified using Qiaquick PCR columns (Qiagen), analyzed on an ABI 3130xL genetic analyzer (Applied Biosystems) with peak positions identified by using a set of X-rhodamine (ROX)-labeled MapMarker1000 molecular weight standards (BioVentures). The raw capillary electrophoresis data was processed using Attagraph software (Attagene).
Structure (SMILES),outcome,AC50
C=CCCCCCCCCCC,inactive,–
NCCNc1cccc2ccccc12,inactive,–
CCCCN(CCCC)C(=O)N(CCCC)CCCC,–,48.3 µM (active)
Cc1cc(=O)oc2cc(N(C)C)ccc12,inactive,–
CCCCC(CC)COC(C)=O (stereo not given),inactive,–
C=CC(=O)OCCCC,inactive,–
CCCOCCO,inactive,–
CCCCC(CC)C(=O)OC(C)C (stereo not given),inactive,–
NCC1CCCC(CN)C1 (stereo not given),inactive,–
CCCCCC(C=O)=Cc1ccccc1,inactive,–
COC(=O)c1cccnc1,inactive,–
CCc1ccc(O)cc1,inactive,–
Cc1cc(CCC(=O)OCCOCCOCCOC(=O)CCc2cc(C)c(O)c(C(C)(C)C)c2)cc(C(C)(C)C)c1O,inactive,–
CCCCCCCCN1CCCC1=O,inactive,–
IC(I)I,inactive,–
CC(C)c1ccccc1O,inactive,–
COc1cc(CCC(C)=O)ccc1O,inactive,–
COc1ccc(N=Nc2cc(C)c(N=Nc3ccc(S(=O)(=O)O)cc3)cc2OC)cc1,inactive,–
Cc1ccc(OC(=O)c2ccccc2O)cc1,inactive,–
CCCC[O][Al]([O]CCCC)[O]CCCC,inactive,–

Structure (SMILES),outcome,AC50
O=P(O)(O)O,inactive,–
Cc1ccc(S(=O)(=O)Oc2ccc(N=Nc3ccc(-c4ccc(N=Nc5c(O)ccc6cc(S(=O)(=O)O)cc(S(=O)(=O)O)c56)c(C)c4)cc3C)cc2)cc1,inactive,–
CCCCCCCCCCCCN1CCCCCC1=O,inactive,–
C[C@H]1C[C@@H](O)CC(C)(C)C1,inactive,–
O=C1OC[C@H](Cc2cccc(O)c2)[C@H]1Cc1cccc(O)c1,inactive,–
CC(=O)O[C@@H]1CC2CCC1(C)C2(C)C (stereo not given in full),inactive,–
CCCCC(CC)COC(=O)c1ccc(O)cc1 (stereo not given),inactive,–
C=C(C)[C@@H]1CC=C(C)C(=O)C1,inactive,–
Nc1ccc2cc(S(=O)(=O)O)cc(O)c2c1N=Nc1ccccc1C(F)(F)F,inactive,–
CC(C)=CCCC(C)CCOC=O (stereo not given),inactive,–
CCCCCCCCCCCCCCCC(=O)OC/C=C(C)/C=C/C=C(C)/C=C/C1=C(C)CCCC1(C)C,inactive,–
CCOC(=O)CC(C)O (stereo not given),inactive,–
CCCC(O)C(O)CO (stereo not given),inactive,–
CCOC(=O)c1ccc(N)cc1,inactive,–
O=C1c2ccccc2C(=O)c2c(O)ccc(O)c21,inactive,–
Cc1c(C2(c3cc(Br)c(O)c(Br)c3C)OS(=O)(=O)c3ccccc32)cc(Br)c(O)c1Br,inactive,–
CCC(C)=O,inactive,–
CCCCOCC,inactive,–
COc1ccc(CCO)cc1,–,183 µM (active)
CC(=O)O[C@@H]1C[C@@H]2CC[C@@]1(C)C2(C)C,inactive,–
